Source: PubChem BioAssay AID504660 (National Center for Advancing Translational Sciences (NCATS), 2011)
Out of some 360,000 compounds screened, about 3,700 (1%) were called active. Rule as the data show it: active = activation above about 30%; inactive = the rest. Only a selection was taken, and actives are over-represented in it overall.

Molecular target: D(1A) dopamine receptor (Homo sapiens) (UniProt P21728)
Experiment: Allosteric Agonists of the Human D1 Dopamine Receptor: qHTS; also: 0% is about no effect
Conditions: HEK293 T-REx D1 cells, calcium flux, agonist mode; at 2 µM; active compounds read high
Summary of the method: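 Agonism was scored from calcium flux recorded over 180 s (1 read/s) after pintool compound addition, following a 10-cycle baseline. Cells were inducible force-coupled HEK293 TREx D1, plated overnight at 30 C and loaded with no-wash calcium dye.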

Chain of D(1A) dopamine receptor (Homo sapiens) (P21728 whole entry, looked up): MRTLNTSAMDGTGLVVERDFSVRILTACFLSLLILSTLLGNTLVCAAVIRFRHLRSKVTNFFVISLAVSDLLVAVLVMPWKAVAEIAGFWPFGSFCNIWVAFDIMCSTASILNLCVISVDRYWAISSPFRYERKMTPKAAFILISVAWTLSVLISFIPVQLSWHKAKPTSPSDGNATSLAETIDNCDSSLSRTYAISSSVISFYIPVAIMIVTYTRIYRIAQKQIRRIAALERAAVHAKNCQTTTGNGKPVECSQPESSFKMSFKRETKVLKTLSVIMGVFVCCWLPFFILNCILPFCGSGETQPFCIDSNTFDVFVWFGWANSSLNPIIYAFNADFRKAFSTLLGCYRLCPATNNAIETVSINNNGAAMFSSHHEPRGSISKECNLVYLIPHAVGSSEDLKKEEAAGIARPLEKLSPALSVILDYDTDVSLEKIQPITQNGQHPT

SMILES	activation
Fc1ccc(-n2ncc3c(Nc4ccc(Oc5ccccc5)cc4)ncnc32)cc1	0.314% (inactive)
Oc1c(Cl)cc(Cl)c(Cl)c1Cc1c(O)c(Cl)cc(Cl)c1Cl	33.5% (active)
CC(C)CCN(C(=O)Nc1ccc(Cl)c(Cl)c1)C(C)c1cccs1 (centres undefined)	23.8% (inactive)
COc1c(F)c(F)c(C(=O)O)c(Nc2ccccc2C)c1F	1.04% (inactive)
Cc1ccccc1Nc1c(-c2ccccc2)nc2ncccn12	-0.718% (inactive)
O=C(Cn1cnc2c(oc3ccccc32)c1=O)Nc1ccc(OC(F)(F)F)cc1	26.6% (inactive)
CCOC(=O)c1c(NC(C)=O)c2c3c(sc2n1Cc1c(C)cc(C)cc1C)CCCC3	1.79% (inactive)
CCC1CN(S(=O)(=O)c2cc(-c3cc(C)no3)ccc2C)c2cc(C)ccc2O1 (centres undefined)	8.44% (inactive)
c1ccc(-n2nnnc2NC2CCCCCC2)cc1	112% (active)
C=CCOc1ccc(/C=C/C(=O)OCC(=O)NC(C)c2ccc(F)cc2)cc1 (centres undefined)	7.04% (inactive)
O=C1NC(=O)C2C1C(c1ccc([N+](=O)[O-])cc1)=NN2Cc1ccccc1 (centres undefined)	44.8% (active)
O=[S+]([O-])(c1ccc2c(c1)OCCO2)N1CCN([S+](=O)([O-])c2c(Cl)cc(Cl)cc2Br)CC1	0.0145% (inactive)
COc1cc(NC(=O)Cn2c(=O)n(Cc3ccco3)c(=O)c3oc4ccccc4c32)cc(OC)c1	-0.131% (inactive)
CCOCCCNC(=O)c1cn(CC)c2ccc(S(=O)(=O)N3CCc4ccccc4C3)cc2c1=O	0.286% (inactive)
CCc1nc2c(cnn2-c2ccc(C)cc2)c(=O)n1-c1ccc(C)cc1	5.84% (inactive)
O=c1n(Cc2cccc(C(F)(F)F)c2)c2ccccc2c2nc(-c3ccccc3)nn12	5.18% (inactive)
Cn1c(=O)[nH]c(=O)c2c1nc(NCCc1ccccc1)n2Cc1ccc(F)cc1	-2.2% (inactive)
O=C(NCCCN1CCOCC1)c1cc(-c2ccccc2F)no1	2.58% (inactive)
Cc1cc(=O)c2cc(C(=O)Nc3cccc(C)c3C)ccc2[nH]1	-0.195% (inactive)
CCc1cccc(NC(=O)c2cnc(N3CCOCC3)c3ccccc23)c1	-0.292% (inactive)
COc1cc(OC)c(NC(=O)C2CCCN2C(=O)OCc2ccccc2)cc1Cl (centres undefined)	-0.285% (inactive)
CCC1CCCCN1S(=O)(=O)c1ccc(NC(=O)c2cc(=O)c3ccccc3o2)cc1 (centres undefined)	0.0446% (inactive)
CN(C)c1ccc(C(=O)NCC(=O)OC(C(=O)Nc2cc(C(F)(F)F)ccc2Cl)c2ccccc2)cc1 (centres undefined)	1.69% (inactive)
Cc1ccc(NC(=O)CN2C(=O)NC(C)(c3ccc(Cl)cc3)C2=O)c(Br)c1 (centres undefined)	37.2% (active)
